The nature of test [1]: Nuclear factor erythroid 2-related factor 2/antioxidant responsive element (Nrf2/ARE) small molecule agonists: qHTS cell viability counter screen in human keratinocytes (AID 1919968; active = well fitted curve in the direction sought with a large enough effect in the repeat runs; an effect the other way counts as inactive or inconclusive; also: nearly all actives have a fitted effect of over 55% in size). The method in brief: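 Cytotoxicity was multiplexed with the Nrf2/ARE luciferase assay in the same wells. Stably transfected HaCaT keratinocytes were treated with test compounds for 23 h at 37 C. Cell viability was then measured by CellTiter-Fluor fluorescence.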

The nature of test [2]: Nuclear factor erythroid 2-related factor 2/antioxidant responsive element (Nrf2/ARE) small molecule agonists: luciferase reporter gene qHTS assay in human keratinocytes (AID 1919969). Also: nearly all actives have a fitted effect of over 35% in size. Also: potency is read from the fitted curve at half-maximal effect. For orientation: A reporter such as luciferase makes a cellular process visible.
For test [3], the target named is KiSS-1 receptor (Homo sapiens) (UniProt Q969F8). As to the kind of experiment: Human kisspeptin (KISS1R) small molecule agonists, calcium flux assay in KISS1R-HEK293 cells (AID 1920064; active = well fitted curve in the direction sought with a large enough effect in the repeat runs; an effect the other way counts as inactive or inconclusive). Summed up: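 Agonist activity is monitored as intracellular calcium rise in engineered HEK293 cells carrying human KISS1R. Cells are dye-loaded for 1 h at 37 C before compound addition, and fluorescence is recorded for 3 min.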
Chain of KiSS-1 receptor (Homo sapiens) (Q969F8 whole entry, looked up): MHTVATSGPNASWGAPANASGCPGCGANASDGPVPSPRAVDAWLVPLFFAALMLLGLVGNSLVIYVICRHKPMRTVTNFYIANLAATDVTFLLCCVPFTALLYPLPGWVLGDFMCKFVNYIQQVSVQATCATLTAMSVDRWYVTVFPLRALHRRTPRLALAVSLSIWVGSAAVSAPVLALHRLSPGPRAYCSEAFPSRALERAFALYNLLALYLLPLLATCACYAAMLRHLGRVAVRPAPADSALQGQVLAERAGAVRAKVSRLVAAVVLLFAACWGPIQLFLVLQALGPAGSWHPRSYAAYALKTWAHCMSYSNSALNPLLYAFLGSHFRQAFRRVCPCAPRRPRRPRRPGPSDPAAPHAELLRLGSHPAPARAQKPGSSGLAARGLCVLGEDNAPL
In general terms: Calcium assays in cells follow changes in intracellular calcium, usually with a dye or a luminescent sensor.

The nature of test [4]: G protein-coupled receptor (GPCR) small molecule agonists, calcium flux assay: HEK293 wild type cell line counter screen (AID 1920065). Summed up:
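Seed cells, incubate 18 h (37 C, 5% CO2); add calcium dye, 1 h at 37 C; pin-transfer compounds, ATP control or DMSO; read fluorescence 480/540 nm each second for 3 min.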

Test [5] is described as follows: p53 small molecule agonists, cell-based qHTS assay with human liver microsomes (AID 1963577).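 Also: p53 response element beta-lactamase reporter cells with liver microsomes plus NADPH.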 The method in brief:
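Steps: plate p53RE-bla cells, incubate 5 h at 37 C; add compound in DMSO; add microsomes (0.5 mg/mL final) and NADPH (0.5 mg/mL final); incubate 16 h at 37 C; add LiveBLAzer, 2 h RT; read fluorescence.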
A general note: Quantitative high-throughput screening tests each substance at several concentrations.

Test [6] in a line: p53 small molecule agonists, cell-based qHTS assay with rat liver microsomes (AID 1963578). Summed up: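 Metabolic activation is supplied by rat liver microsomes with NADPH (each 0.5 mg/mL final). p53RE-bla cells incubate with compound 16 h at 37 C; reporter activity is measured by LiveBLAzer fluorescence.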
Test [7] in a line: p53 small molecule agonists, cell-based qHTS assay with human liver microsomes: qHTS cell viability counter screen (AID 1963579). Also: nearly all actives have a fitted effect of over 45% in size. Summed up:
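After the 460/530 nm beta-lactamase read, CellTiter-Glo was added to the same wells and luminescence measured after 30 min at room temperature, giving viability of p53RE-bla cells treated 16 h with compounds plus microsomes and NADPH.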

The nature of test [8]: p53 small molecule agonists, cell-based qHTS assay with rat liver microsomes: qHTS cell viability counter screen (AID 1963580). Also: nearly all actives have a fitted effect of over 45% in size. Summed up: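 After the beta-lactamase ratio was read, CellTiter-Glo was added to the same wells and luminescence measured at 30 min; cells had been treated 16 h at 37 C with compounds, rat liver microsomes and NADPH (0.5 mg/mL final each).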
A short description of test [9]: p53 small molecule agonists, cell-based qHTS assay: qHTS cell viability counter screen (AID 1963581). Also: nearly all actives have a fitted effect of over 45% in size. Summed up:
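Viability was counter-screened in parallel with the p53 agonist reporter by measuring intracellular ATP luminescence in the same HCT-116 p53RE-bla wells after 16 h compound treatment at 37 C.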

In test [10] the target is 5-hydroxytryptamine receptor 2A (Homo sapiens) (UniProt P28223). As to the kind of experiment: 5-hydroxytryptamine receptor 2A (HTR2A) small molecule antagonists, cell-based qHTS assay (AID 1963586). Also: nearly all actives have a fitted effect of over 45% in size. The method in brief: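 CHO cells stably expressing human HTR2A were plated for 18 h at 37 C, then loaded with calcium dye for 1 h. Compounds were preincubated 5 min at room temperature before DOI (4 nM solution) was added. Kinetic fluorescence was read for 3 min.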
Chain of 5-hydroxytryptamine receptor 2A (Homo sapiens) (P28223 whole entry, looked up): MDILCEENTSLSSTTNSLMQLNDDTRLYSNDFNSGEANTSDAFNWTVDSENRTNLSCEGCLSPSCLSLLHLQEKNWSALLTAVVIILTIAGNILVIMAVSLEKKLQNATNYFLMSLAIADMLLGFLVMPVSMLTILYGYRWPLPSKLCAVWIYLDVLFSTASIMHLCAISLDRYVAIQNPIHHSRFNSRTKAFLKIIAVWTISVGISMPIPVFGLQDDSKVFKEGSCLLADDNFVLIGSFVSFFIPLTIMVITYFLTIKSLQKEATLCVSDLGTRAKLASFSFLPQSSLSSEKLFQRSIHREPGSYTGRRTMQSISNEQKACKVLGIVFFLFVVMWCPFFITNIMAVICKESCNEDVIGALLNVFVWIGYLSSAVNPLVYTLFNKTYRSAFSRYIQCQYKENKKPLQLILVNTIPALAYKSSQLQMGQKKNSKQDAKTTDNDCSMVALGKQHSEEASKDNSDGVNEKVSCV

Test [11] shares this target. Kind of test: 5-hydroxytryptamine receptor 2A (HTR2A) small molecule agonists, cell-based qHTS assay (AID 1963587). Also: nearly all actives have a fitted effect of over 30% in size. The method in brief:
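CHO cells stably expressing human HTR2A, plated 18 h, loaded with calcium dye 1 h at 37 C. Agonist mode: compounds added and intracellular calcium fluorescence recorded kinetically for 2 min at 1 sec intervals.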

Test [12] deals with Muscarinic acetylcholine receptor M1 (Homo sapiens) (UniProt P11229). As to the kind of experiment: Cholinergic receptor muscarinic 1 (CHRM1) small molecule agonists, cell-based qHTS assay (AID 1963589). Also: nearly all actives have a fitted effect of over 35% in size. The method in brief: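 Cells were plated and incubated 18 h at 37 C/5% CO2, loaded with calcium dye for 1 h at 37 C, then treated with compounds in DMSO. Fluorescence was recorded kinetically at 1 sec intervals.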
Chain of Muscarinic acetylcholine receptor M1 (Homo sapiens) (P11229 whole entry, looked up): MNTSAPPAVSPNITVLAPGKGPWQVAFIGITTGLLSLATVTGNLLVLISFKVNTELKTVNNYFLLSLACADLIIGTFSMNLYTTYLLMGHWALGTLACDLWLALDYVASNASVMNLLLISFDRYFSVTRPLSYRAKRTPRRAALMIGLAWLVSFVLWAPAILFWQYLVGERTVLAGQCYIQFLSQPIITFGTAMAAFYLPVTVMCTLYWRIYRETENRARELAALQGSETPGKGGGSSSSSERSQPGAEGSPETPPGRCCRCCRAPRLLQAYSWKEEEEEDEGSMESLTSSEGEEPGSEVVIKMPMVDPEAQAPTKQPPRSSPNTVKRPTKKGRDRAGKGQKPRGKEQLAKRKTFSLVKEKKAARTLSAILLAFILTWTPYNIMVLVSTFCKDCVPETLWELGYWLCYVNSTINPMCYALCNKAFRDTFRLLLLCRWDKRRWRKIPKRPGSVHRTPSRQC

A short description of test [13]: cAMP Responsive Elements (CRE) small molecule agonists, cell-based qHTS assay (AID 1963590). Summed up: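 Cells carrying a CRE-driven beta-lactamase reporter (HEK 293T) are seeded, incubated overnight (18 h), and treated with test compounds for 3 h at 37 C; reporter activity is then detected with a FRET substrate after 2 h at room temperature.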
Test [14] can be described thus: cAMP Responsive Elements (CRE) small molecule antagonists, cell-based qHTS assay (AID 1963591; active = well fitted inhibition curve with a large enough effect in the signal ratio in the repeat runs, not every such curve was filed as active; the % refers to the signal ratio). The method in brief:
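Cells (CRE-bla HEK 293T, DMEM with 10% dialyzed FBS and 25 mM HEPES) are seeded and incubated 18 h. Compounds are added with NKH477 agonist at 0.25 uM final for 3 h, then FRET substrate for 2 h.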

Test [15] addresses Beta-2 adrenergic receptor (Homo sapiens) (UniProt P07550). As to the kind of experiment: Adrenergic beta2 receptor (ADRB2) small molecule antagonists, cell-based qHTS assay (AID 1963592). Also: series mostly up to about 92 µM; nearly all actives have a fitted effect of over 50% in size. The method in brief:
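Assay format: CHO-ADRB2 cells, 18-20hr seeding at 37C/5% CO2, then compound plus 1nM isoproterenol agonist mix for 0.5hr RT. Homogeneous time-resolved fluorescence cAMP detection after 1hr, expressed as 665/615 nm ratio.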

Test [16] concerns the target D(2) dopamine receptor (Homo sapiens) (UniProt P14416). As to the kind of experiment: Dopamine D2 receptor (DRD2) small molecule agonists, cell-based qHTS assay (AID 1963594). Also: nearly all actives have a fitted effect of over 35% in size. Summed up: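 HEK293 cells stably expressing human DRD2, pre-treated with PDE inhibitor Ro20-1724 (0.1 mM final) and compound 10 min at room temperature, then stimulated with NKH477 (200nM […]) for 30 min. cAMP read by HTRF (665/620 nm).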

Test [17] has the same target. As to the kind of experiment: Dopamine D2 receptor (DRD2) small molecule antagonists, cell-based qHTS assay (AID 1963595; active = well fitted inhibition curve with a large enough effect in the signal ratio in the repeat runs, with a control signal flat; the % refers to the signal ratio; also: potency is read from the fitted curve at half-maximal effect). The method in brief: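 HEK293 cells stably expressing DRD2 were preincubated with 0.1 mM Ro20-1724, then with compound for 10 min at room temperature. Cells were stimulated with 200 nM NKH477 plus 12 nM quinpirole for 30 min, and cAMP was read by HTRF.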

Test [18] has as its target Gonadotropin-releasing hormone receptor (Homo sapiens) (UniProt P30968). Kind of test: Human gonadotropin-releasing hormone receptor (GnRHR) small molecule agonists, calcium flux assay in GnRHR-HEK293 cells (AID 1920063). Also: nearly all actives have a fitted effect of over 35% in size. Summed up:
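Agonist activity was measured as intracellular calcium flux in HEK293 cells engineered to stably express human GnRHR. After dye loading for 1 hour at 37 C, compounds in DMSO were added and fluorescence was followed for 3 minutes.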

Test [19] can be described thus: p53 small molecule agonists, cell-based qHTS assay (AID 1963582; active = well fitted activation curve with a large enough effect in the signal ratio in the repeat runs, not every such curve was filed as active; the % refers to the signal ratio). The method in brief:
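Cells carrying a p53-responsive bla reporter are treated with test compounds for 16 h at 37 C; beta-lactamase activity is then detected with LiveBLAzer B/G FRET substrate after 2 h at room temperature.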

The target of test [20] is Muscarinic acetylcholine receptor M1 (Homo sapiens) (UniProt P11229). Kind of test: Cholinergic receptor muscarinic 1 (CHRM1) small molecule antagonists, cell-based qHTS assay (AID 1963588). Also: nearly all actives have a fitted effect of over 40% in size. The method in brief:
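Compounds were tested at 15 concentrations in three independent runs. Dye-loaded CHRM1-CHO cells were exposed 5 min at room temperature before stimulation by acetylcholine added at 50nM. Intracellular calcium was read kinetically on FDSS for 3 min.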

SMILES strings stand for the structures. A number with no mark means an inactive call. Records with an inconclusive call do not appear. Active and inactive are the calls of the source. Unless noted, calls follow the shape of the full dose curve.

Chain of Beta-2 adrenergic receptor (Homo sapiens) (P07550 whole entry, looked up): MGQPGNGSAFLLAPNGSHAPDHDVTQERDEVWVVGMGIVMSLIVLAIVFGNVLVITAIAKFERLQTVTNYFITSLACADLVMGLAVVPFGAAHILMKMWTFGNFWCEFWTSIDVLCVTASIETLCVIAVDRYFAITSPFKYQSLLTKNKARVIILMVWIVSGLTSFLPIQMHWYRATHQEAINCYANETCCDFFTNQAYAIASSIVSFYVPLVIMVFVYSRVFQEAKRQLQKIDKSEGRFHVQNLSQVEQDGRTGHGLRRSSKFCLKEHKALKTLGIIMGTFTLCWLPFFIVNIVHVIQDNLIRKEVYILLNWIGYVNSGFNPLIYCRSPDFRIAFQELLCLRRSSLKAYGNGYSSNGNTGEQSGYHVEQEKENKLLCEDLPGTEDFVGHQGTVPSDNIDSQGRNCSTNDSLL
Chain of Gonadotropin-releasing hormone receptor (Homo sapiens) (P30968 whole entry, looked up): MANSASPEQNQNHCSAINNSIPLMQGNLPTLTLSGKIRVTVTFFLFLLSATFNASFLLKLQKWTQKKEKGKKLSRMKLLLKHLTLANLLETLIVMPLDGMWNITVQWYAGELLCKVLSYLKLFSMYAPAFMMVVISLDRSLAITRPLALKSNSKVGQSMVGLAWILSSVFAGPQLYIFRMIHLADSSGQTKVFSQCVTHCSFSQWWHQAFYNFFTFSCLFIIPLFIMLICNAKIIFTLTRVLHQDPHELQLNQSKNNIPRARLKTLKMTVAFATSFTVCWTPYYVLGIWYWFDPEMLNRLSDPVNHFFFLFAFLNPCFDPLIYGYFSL
Chain of D(2) dopamine receptor (Homo sapiens) (P14416 whole entry, looked up): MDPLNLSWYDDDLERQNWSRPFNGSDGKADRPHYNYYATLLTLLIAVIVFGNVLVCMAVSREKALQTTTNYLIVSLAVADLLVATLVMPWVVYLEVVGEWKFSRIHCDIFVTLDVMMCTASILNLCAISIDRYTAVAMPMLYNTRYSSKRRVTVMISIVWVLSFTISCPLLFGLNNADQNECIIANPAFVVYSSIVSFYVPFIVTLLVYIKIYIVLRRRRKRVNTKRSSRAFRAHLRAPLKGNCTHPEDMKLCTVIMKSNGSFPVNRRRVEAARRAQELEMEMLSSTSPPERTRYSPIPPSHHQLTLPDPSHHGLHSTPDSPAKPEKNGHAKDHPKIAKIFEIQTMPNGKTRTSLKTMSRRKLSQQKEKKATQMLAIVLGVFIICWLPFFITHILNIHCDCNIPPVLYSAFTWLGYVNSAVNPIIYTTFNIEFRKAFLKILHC

As to `Nc1cc(Cl)ccc1O`, the Potency entry in test [1], in test [3], in test [4], in test [5], in [6] and in test [7] was “inactive” throughout. For the same compound, the Potency result in test [8], in test [9], in test [10], in test [11], in [12] and in test [13] was “inactive” in each case. The Potency entry in test [14], in test [15], in [16] and in test [17] was “inactive” each time. For the same compound, the Potency in test [2] was 52.7 µM (active).
Regarding `CC(CCc1ccccc1)NC(C)C(O)c1ccc(O)cc1` (stereo not drawn), the Potency entry in [1], in [2], in [18], in test [4], in [6] and in test [7] was “inactive” in each case. For the same compound, the Potency entry in test [8], in test [19], in test [10], in [11], in [20] and in test [12] was “inactive” throughout. The Potency result in test [14], in test [15] and in test [16] was “inactive” throughout. Moreover, the Potency in [17] is 16.8 µM (active).
As to `CCCC[N+](CCCC)(CCCC)CCCC`, the Potency result in test [1], in test [2], in test [18], in test [6], in test [7] and in test [8] was “inactive” throughout. Moreover, the Potency result in test [9], in test [10], in test [11], in [12], in test [14] and in test [15] was “inactive” in each case. In addition, the Potency result in test [16] and in [17] was “inactive” throughout.
`CCC1(CC)C(=O)N=C(O)NC1=O`: the Potency result in test [1], in [2], in test [18], in test [4], in test [7] and in test [8] was “inactive” throughout. Further, the Potency result in [9], in [10], in test [11], in test [20], in test [12] and in test [13] was “inactive” in each case. Also, the Potency entry in test [14], in [15], in test [16] and in [17] was “inactive” in each case.
On to `C=CC(=O)NCNC(=O)C=C`, for which the Potency entry in test [1], in test [18], in test [4], in [10], in [20] and in test [12] was “inactive” in each case. In addition, the Potency result in test [13], in test [15] and in test [16] was “inactive” in each case. Moreover, the Potency in test [2] was 61.1 µM (active).
In the case of `CC1Sc2c(C(=O)O)c(=O)c3cc(F)c(N4CCNCC4)cc3n21` (stereo not drawn), the Potency result in [1], in [2], in [3], in [4], in [5] and in test [6] was “inactive” throughout. The Potency result in test [7], in test [8], in test [9], in test [19], in test [10] and in test [11] was “inactive” each time. For the same compound, the Potency result in test [20], in [12], in test [16] and in test [17] was “inactive” each time.
For the compound `C=C(C)[C@H]1CN[C@H](C(=O)O)[C@H]1CC(=O)O`, the Potency result in test [1], in test [2], in [18], in [4], in test [7] and in [8] was “inactive” each time. In addition, the Potency result in test [9], in test [11], in [20], in test [12], in test [13] and in test [14] was “inactive” in each case. Further, the Potency entry in [15], in test [16] and in test [17] was “inactive” in each case.
Turning to `CCOc1cccc(C2(N3CCN(c4ccccc4)CC3)CCC(C)CC2)c1` (stereo not drawn), the Potency entry in test [1], in [2], in [3], in [4], in [5] and in [6] was “inactive” throughout. For the same compound, the Potency result in test [7], in test [8], in test [9], in test [19], in test [10] and in test [11] was “inactive” in each case. Further, the Potency result in test [12], in test [13], in test [14], in test [15] and in test [16] was “inactive” each time.
As for `CCSCc1ccccc1OC(=O)NC`, the Potency entry in test [1], in test [2], in test [18], in test [4], in test [7] and in test [8] was “inactive” throughout. Besides, the Potency entry in test [9], in test [19], in test [10], in test [11], in test [20] and in [12] was “inactive” each time. For the same compound, the Potency entry in test [13], in [14], in test [15], in test [16] and in test [17] was “inactive” each time.
In the case of `CCN(CC)C(=O)[C@@H]1C=C2c3cccc4[nH]cc(c34)C[C@H]2N(C)C1`, the Potency entry in test [1], in test [2], in test [3], in [4], in test [5] and in [6] was “inactive” throughout. Moreover, the Potency result in test [7], in test [8], in test [9] and in [10] was “inactive” each time.
As for `CNC(=O)Oc1ccccc1C(C)C`, the Potency entry in [1], in test [2], in [18], in test [4], in test [8] and in [9] was “inactive” in each case. In addition, the Potency entry in test [19], in test [10], in test [11], in test [20], in [12] and in [13] was “inactive” in each case. In addition, the Potency result in test [14], in test [15], in [16] and in test [17] was “inactive” in each case.
Take `C[C@@H](N)[C@@H](O)c1ccccc1`: the Potency entry in test [1], in [2], in test [18], in [4], in test [7] and in [8] was “inactive” in each case. The Potency result in test [9], in test [10], in test [11], in test [20], in [12] and in test [13] was “inactive” each time. The Potency entry in [14] and in test [15] was “inactive” in each case.

The values are drawn from PubChem BioAssay (Tox21).
